Here are results for 16 compounds from PubChem BioAssay (NCI).

The panel holds about 83,000 compounds, 20% with a hit somewhere; the sample as a whole holds those more often.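 Note: values are percent growth. 100 is the growth of untreated cells, values between 100 and 0 indicate rising inhibition; between -100 and 0 indicates cell death.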 A number with no mark means an inactive call. Active and inactive are the calls of the source. Rule for the calls: active = growth percent below 10; inactive = the rest.

Test systems include T-47D breast; BT-549 breast; MDA-MB-435 melanoma; SW-620 colon; MCF7 breast; HCT-116 colon; HCC-2998 colon; KM12 colon.
Common to all, as to assay: NCI-60 one-dose screen, 48 h (100 = growth as untreated, 0 = no growth, -100 = all killed)
Common to all, as to details: 10 µM unless noted

On to `CCOc1ccc(/C=N\N=C\c2ccc(OCC)cc2)cc1`, for which the growth with T-47D breast was 94.7%; with BT-549 breast, 87.7%; in the test on MDA-MB-435 melanoma, 109%; in the test on SW-620 colon it was 52.8%; in the test on MCF7 breast it was 67.5%; in the test on HCT-116 colon it was 45.5%. Besides, the results for the growth with HCC-2998 colon and in the test on KM12 colon were 98% and 98.1%, respectively.
As to `N#Cc1nc2c(S(=O)(=O)c3ccccc3)c(N)n(Cc3cccnc3)c2nc1C#N`, the growth with T-47D breast was 58.6%; in the test with BT-549 breast, 65.4%; in the test with MDA-MB-435 melanoma, 94.9%; in the test on SW-620 colon, 77.7%; with MCF7 breast, 91.3%; in the test with HCT-116 colon, 98.2%. The growth in the test with HCC-2998 colon is 104%; in the test on KM12 colon it was 102%.
`COc1ccc(C(C)=O)cc1S(N)(=O)=O`: the growth with T-47D breast is 105%; with BT-549 breast, 95.6%; with MDA-MB-435 melanoma it was 99.3%; in the test with SW-620 colon it was 103%; in the test with MCF7 breast it was 96.4%; in the test with HCT-116 colon it was 89%. The growth in the test on HCC-2998 colon is 98.3%; in the test on KM12 colon it was 103%.
For the compound `O=C1Nc2ccccc2/C1=C/c1cn(C[C@@H](O)Cn2c3ccccc3c(=O)c3ccccc32)c2ccccc12`, the growth with T-47D breast is 62.7%; in the test on BT-549 breast, 73.3%; with MDA-MB-435 melanoma it was 85.1%; with SW-620 colon it was 78.7%; in the test on MCF7 breast it was 45.9%; in the test with HCT-116 colon it was 57.7%. Moreover, the growth is 76.1% with HCC-2998 colon and 68.2% with KM12 colon.
Regarding `CC1=NN(c2ccc(Cl)cc2)CC1(C)N=O` (stereo not drawn), the growth in the test on T-47D breast is 60.8%; in the test on BT-549 breast, 86.1%; in the test on MDA-MB-435 melanoma, 48.5%; in the test with SW-620 colon, 43.7%; with MCF7 breast it was 29.7%; in the test on HCT-116 colon it was 30.9%. In addition, the growth in the test with HCC-2998 colon is 102%; with KM12 colon it was 99.5%.
Take `COc1ccc(/C(C)=C(\c2ccc(Cl)cc2)c2ccc(OCCN3CCCC3)cc2)cc1`: the growth in the test on T-47D breast is 45.9%; in the test with BT-549 breast it was 57.9%; in the test on MDA-MB-435 melanoma, 39.2%; with SW-620 colon, 25.1%; with MCF7 breast it was 13%; in the test on HCT-116 colon, 23.6%. The growth with HCC-2998 colon is 87%; with KM12 colon, 24.5%.
Regarding `Cc1ccc(C)c(-n2c(-c3ccc(Br)cc3)csc2=NC(=O)c2ccccc2F)c1`, the growth is 41.3% in the test with T-47D breast; 28.7% in the test on BT-549 breast; 67.2% in the test with MDA-MB-435 melanoma; 69.6% in the test on SW-620 colon; 59.1% with MCF7 breast; 22.9% in the test on HCT-116 colon. The figures for the growth in the test on HCC-2998 colon and with KM12 colon were 117% and 60.8%, respectively.
`CN1CCN(Cc2cc(NC(=O)c3cccc(C#Cc4cccc5[nH]nc(N)c45)c3)cc(C(F)(F)F)c2)CC1`: the growth in the test with T-47D breast is 49%; in the test with BT-549 breast, 46%; in the test on MDA-MB-435 melanoma, -21.4% (active); with SW-620 colon, -45.2% (active); in the test with MCF7 breast, -23.4% (active); in the test on HCT-116 colon, -86.8% (active). In addition, the growth in the test with HCC-2998 colon is -70.9% (active); with KM12 colon, 13.7%.
Turning to `CNCc1cccc2c1OCCOCCN(C)C(=O)CN(C)S(=O)(=O)c1ccc(cc1)-c1cnc(N)c(n1)C(=O)N2`, the growth is -9.54% (active) in the test on T-47D breast; 92.4% in the test with BT-549 breast; -91.8% (active) in the test on MDA-MB-435 melanoma; -4.13% (active) in the test on SW-620 colon; 11.6% in the test with MCF7 breast; -69% (active) in the test with HCT-116 colon. The growth was 28% in the test with HCC-2998 colon and 9.24% (active) in the test on KM12 colon.
`Cc1cc(N2CCN(C)CC2)nc(NCc2cc(Nc3ccnc4cc(Cl)ccc34)ccc2F)n1`: the growth in the test on T-47D breast is -56.1% (active); with BT-549 breast, 30.4%; with MDA-MB-435 melanoma it was -43.6% (active); with SW-620 colon, -18.6% (active); in the test with MCF7 breast, -9.33% (active); in the test on HCT-116 colon it was -45.3% (active). Further, the growth in the test on HCC-2998 colon is -12.7% (active); in the test on KM12 colon, 12.7%.
For `CC(C)c1ccc(C(=O)Nc2sc3cc(O)ccc3c2C#N)cc1`, the growth in the test with T-47D breast is 36.4%; in the test with BT-549 breast it was 20.8%; with MDA-MB-435 melanoma, -42.9% (active); in the test on SW-620 colon, 28.7%; in the test on MCF7 breast, 13.8%; in the test with HCT-116 colon it was 15%. For the same compound, the figures for the growth in the test with HCC-2998 colon and in the test on KM12 colon were 60.3% and 21%, respectively.
Regarding `COc1ccccc1-n1c(-c2cc(O)ccc2C)cn2c3c(=O)[nH]c(=O)n(C)c3nc12`, the growth with T-47D breast was 87.8%; in the test with BT-549 breast, 100%; with MDA-MB-435 melanoma, 104%; in the test with SW-620 colon it was 106%; with MCF7 breast it was 84.1%; in the test with HCT-116 colon, 86.5%. Besides, the results for the growth with HCC-2998 colon and with KM12 colon were 98.6% and 108%, respectively.
As for `Cc1cc(C(=O)Nc2cc(Nc3ncccc3-c3ncnc4nc[nH]c34)ccc2F)cc(C(F)(F)F)c1`, the growth in the test on T-47D breast was 64.8%; in the test on BT-549 breast, 91.3%; with MDA-MB-435 melanoma, 26.2%; in the test on SW-620 colon it was 33.9%; in the test on MCF7 breast, 66.9%; with HCT-116 colon, 19.1%. The growth is 30.6% in the test with HCC-2998 colon and 49.5% with KM12 colon.
As to `O=C1Nc2ccccc2C2c3cccn3-c3ccccc3N12` (stereo not drawn), the growth in the test with T-47D breast is 76%; with BT-549 breast it was 82.7%; in the test on MDA-MB-435 melanoma it was 7.5% (active); with SW-620 colon, 49.6%; with MCF7 breast it was 60.1%; in the test on HCT-116 colon it was 78.2%. Besides, the results for the growth with HCC-2998 colon and with KM12 colon were 77.2% and 62.3%, respectively.
On to `COc1ccc2c(c1)c(-c1cc(-c3cn(C)c4ccc(OC)cc34)on1)cn2C`, for which the growth was 80.9% in the test with T-47D breast; 127% in the test on BT-549 breast; 116% in the test on MDA-MB-435 melanoma; 91.8% in the test with SW-620 colon; 89% in the test on MCF7 breast; 89.1% in the test with HCT-116 colon. Besides, the growth in the test on HCC-2998 colon is 101%; with KM12 colon, 106%.
For `CCN(CC)CCOc1ccc(Nc2ncc3cc(-c4ccc(O)cc4)c(=O)n(C)c3n2)cc1`, the growth in the test on T-47D breast is 67.4%; in the test with BT-549 breast it was 30.1%; in the test on MDA-MB-435 melanoma it was 61.1%; in the test with SW-620 colon it was -33.7% (active); in the test with MCF7 breast it was 51.5%; in the test with HCT-116 colon it was 32%. The growth with HCC-2998 colon was 86.8%; in the test with KM12 colon, 37.2%.
